# Results filed as inconclusive are left out. A call without a number means that no potency is given here. Active and inactive are the calls of the source. Unless noted, calls follow the shape of the dose curve; as a rule, active = well fitted curve in the direction sought with a large enough effect; inconclusive = small, poorly fitted or top-dose-only effect, or another doubt; inactive = no such curve, though single readings can be large; an effect the other way counts as inactive or inconclusive.
# Assay: qHTS assay to identify small molecule inhibitors of chordoma cells - UCH-2 (AID 1259356)
# Settings: UCH-2 chordoma viability, CellTiter-Glo ATP luminescence, 48 h; series mostly up to 46.1 µM
row,SMILES,outcome
1,O=c1[nH]cc(F)c(=O)[nH]1,inactive
2,Clc1ccc(C(c2ccccc2Cl)C(Cl)Cl)cc1 (centres undefined),inactive
3,CN1CCN2c3ccccc3Cc3ccccc3C2C1 (centres undefined),inactive
4,Cc1ccc(-c2cc(C(F)(F)F)nn2-c2ccc(S(N)(=O)=O)cc2)cc1,inactive
5,CN(C)c1nc(N(C)C)nc(N(C)C)n1,inactive
6,CN(C)CCOC(c1ccccc1)c1ccccc1,inactive
7,CCOC(=O)Nc1ccc(NCc2ccc(F)cc2)nc1N,inactive
8,CN1C(C(=O)Nc2ccccn2)=C(O)c2ccccc2S1(=O)=O,inactive
9,CN1CCN(C2=Nc3cc(Cl)ccc3Nc3ccccc32)CC1,inactive
10,Cn1ccc2cc3c(cc21)CCN3C(=O)Nc1cccnc1,inactive
11,CN1CCC(=C2c3ccccc3CC(=O)c3sccc32)CC1,inactive
12,CC(C)Cc1ccc(C(C)C(=O)O)cc1 (centres undefined),inactive
13,CCOC(=O)c1ncn2c1CN(C)C(=O)c1cc(F)ccc1-2,inactive
14,Cc1cc(C(C)(C)C)c(O)c(C)c1CC1=NCCN1,inactive
15,OCCN(CCO)c1nc(N2CCCCC2)c2nc(N(CCO)CCO)nc(N3CCCCC3)c2n1,inactive
16,CC12CC3CC(C)(C1)CC(N)(C3)C2,inactive
17,CN1CCC(=C2c3ccccc3C=Cc3ccccc32)CC1,inactive
18,Cn1c(=O)c2[nH]cnc2n(C)c1=O,inactive
19,Cc1cn([C@H]2C[C@H](N=[N+]=[N-])[C@@H](CO)O2)c(=O)[nH]c1=O,inactive
20,CC(C(=O)O)c1cccc(C(=O)c2ccccc2)c1 (centres undefined),inactive
21,COc1cc2nc(N3CCN(C(=O)C4COc5ccccc5O4)CC3)nc(N)c2cc1OC (centres undefined),inactive
22,Nc1nnc(-c2cccc(Cl)c2Cl)c(N)n1,inactive
23,C[C@H]1c2cccc(O)c2C(O)=C2C(=O)[C@]3(O)C(O)=C(C(N)=O)C(=O)[C@@H](N(C)C)[C@@H]3[C@@H](O)[C@@H]21,inactive
24,NC12CC3CC(CC(C3)C1)C2,inactive
25,CC1(C)O[C@H]2CC(=O)OC[C@]23[C@H]2CC[C@@]4(C)[C@H](c5ccoc5)OC(=O)[C@H]5O[C@]54[C@]2(C)C(=O)C[C@@H]13,inactive
26,CN(CCOc1ccc(NS(C)(=O)=O)cc1)CCc1ccc(NS(C)(=O)=O)cc1,inactive
27,Clc1ccccc1C(c1ccccc1)(c1ccccc1)n1ccnc1,inactive
28,CCc1cccc2c3c([nH]c12)C(CC)(CC(=O)O)OCC3 (centres undefined),inactive
29,NCCCCCC(=O)O,inactive

# Assay: P-glycoprotein substrates identified in KB-3-1 adenocarcinoma cell line, qHTS therapeutic library screen (AID 1346986); also: nearly all actives have a fitted effect of over 60% in size
# Settings: KB-3-1 parental cells viability, CellTiter-Glo, 72 h; series mostly up to 44.5 µM
# How it was run: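 Counter-screen: cherry-picked hits retested in the KB pair and in HEK-293 pcDNA/MDR-19 cells ± tariquidar. Primary screen used 72 h CellTiter-Glo viability in KB-3-1 and KB-8-5-11.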
row,SMILES,outcome
1,Cc1ccc(-c2cc(C(F)(F)F)nn2-c2ccc(S(N)(=O)=O)cc2)cc1,inactive
2,CN(C)CCOC(c1ccccc1)c1ccccc1,inactive
3,Nc1ccn([C@H]2CC[C@@H](CO)O2)c(=O)n1,inactive
4,CC1(C)O[C@H]2CC(=O)OC[C@]23[C@H]2CC[C@@]4(C)[C@H](c5ccoc5)OC(=O)[C@H]5O[C@]54[C@]2(C)C(=O)C[C@@H]13,inactive

# Assay: P-glycoprotein substrates identified in KB-8-5-11 adenocarcinoma cell line, qHTS therapeutic library screen (AID 1346987); also: nearly all actives have a fitted effect of over 65% in size; also: potency is read from the fitted curve at half-maximal effect
# Settings: KB-8-5-11 (P-gp overexpressing) viability, CellTiter-Glo, 72 h; series mostly up to 44.5 µM
# How it was run: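 P-gp-mediated resistance screen: KB-8-5-11 cells treated 72 h with compounds in dose-response. CellTiter-Glo viability.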
row,SMILES,Potency
1,CN(C)c1nc(N(C)C)nc(N(C)C)n1,inactive
2,CN(C)CCOC(c1ccccc1)c1ccccc1,inactive
3,CC(C)Cc1ccc(C(C)C(=O)O)cc1 (centres undefined),inactive
4,Nc1ccn([C@H]2CC[C@@H](CO)O2)c(=O)n1,inactive
5,Cc1cn([C@H]2C[C@H](N=[N+]=[N-])[C@@H](CO)O2)c(=O)[nH]c1=O,inactive
6,CC(C(=O)O)c1cccc(C(=O)c2ccccc2)c1 (centres undefined),inactive
7,COc1cc2nc(N3CCN(C(=O)C4COc5ccccc5O4)CC3)nc(N)c2cc1OC (centres undefined),inactive
8,Nc1nnc(-c2cccc(Cl)c2Cl)c(N)n1,inactive
9,C[C@H]1c2cccc(O)c2C(O)=C2C(=O)[C@]3(O)C(O)=C(C(N)=O)C(=O)[C@@H](N(C)C)[C@@H]3[C@@H](O)[C@@H]21,inactive
10,CC1(C)O[C@H]2CC(=O)OC[C@]23[C@H]2CC[C@@]4(C)[C@H](c5ccoc5)OC(=O)[C@H]5O[C@]54[C@]2(C)C(=O)C[C@@H]13,inactive
11,CN(CCOc1ccc(NS(C)(=O)=O)cc1)CCc1ccc(NS(C)(=O)=O)cc1,inactive
12,Clc1ccccc1C(c1ccccc1)(c1ccccc1)n1ccnc1,9.88 µM (active)

# Assay: Natriuretic polypeptide receptor (hNpr1) antagonism - Pilot counterscreen GloSensor control cell line (AID 1347045; calls by dose curve)
# Settings: HEK293 cGMP GloSensor cells, SNP-stimulated luminescence, 20 min; series mostly up to 38.3 µM
# How it was run: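 This counterscreen uses HEK293 cells expressing the GIP/pGS-40F cGMP biosensor. Compound-treated cells are challenged with 50 uM sodium nitroprusside, and the luciferase signal is compared before and after stimulation.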
row,SMILES,Potency
1,O=c1[nH]cc(F)c(=O)[nH]1,inactive
2,CN1CCN2c3ccccc3Cc3ccccc3C2C1 (centres undefined),inactive
3,CN(C)c1nc(N(C)C)nc(N(C)C)n1,inactive
4,CN(C)CCOC(c1ccccc1)c1ccccc1,inactive
5,CN1C(C(=O)Nc2ccccn2)=C(O)c2ccccc2S1(=O)=O,inactive
6,CN1CCN(C2=Nc3cc(Cl)ccc3Nc3ccccc32)CC1,inactive
7,CC(C)Cc1ccc(C(C)C(=O)O)cc1 (centres undefined),inactive
8,CCOC(=O)c1ncn2c1CN(C)C(=O)c1cc(F)ccc1-2,inactive
9,Cc1cc(C(C)(C)C)c(O)c(C)c1CC1=NCCN1,inactive
10,OCCN(CCO)c1nc(N2CCCCC2)c2nc(N(CCO)CCO)nc(N3CCCCC3)c2n1,inactive
11,CC12CC3CC(C)(C1)CC(N)(C3)C2,inactive
12,CN1CCC(=C2c3ccccc3C=Cc3ccccc32)CC1,inactive
13,Cn1c(=O)c2[nH]cnc2n(C)c1=O,inactive
14,Nc1ccn([C@H]2CC[C@@H](CO)O2)c(=O)n1,inactive
15,COc1cc2nc(N3CCN(C(=O)c4ccco4)CC3)nc(N)c2cc1OC,inactive
16,C[C@H]1c2cccc(O)c2C(O)=C2C(=O)[C@]3(O)C(O)=C(C(N)=O)C(=O)[C@@H](N(C)C)[C@@H]3[C@@H](O)[C@@H]21,inactive
17,NC12CC3CC(CC(C3)C1)C2,inactive
18,CCc1cccc2c3c([nH]c12)C(CC)(CC(=O)O)OCC3 (centres undefined),inactive
19,NCCCCCC(=O)O,inactive

# — PubChem BioAssay (NCATS)
